{
  "source": "PubChem BioAssay (NCATS)",
  "note": "Records with an inconclusive call do not appear. Unmarked numbers belong to inactive results. Active and inactive are the calls of the source. Calls come from the whole dose curve; as a rule, active = well fitted inhibition curve with a large enough effect; inconclusive = small, poorly fitted or top-dose-only effect; inactive = flat fitted curve, though single readings scatter. *1 amine or outer side, *2 acyl side, *3 side chain or, on linkers, in order; H or OH if unused. Where a SMILES comes first, the peptide text is derived from it. [ ]: non-standard residue; d: D form. Ala(indol-2-yl) = N[C@@H](Cc1cc2ccccc2[nH]1)C(=O)O; X7 = O=C([C@@H](CC(O)CCl)O[*:1])[*:2]; X5 = CC(CC(O[*:1])C(=O)[*:2])C(=O)O; aIle = CC[C@@H](C)[C@H](N)C(=O)O; NMeV = CN[CH](C(=O)O)C(C)C; NMeA = CN[CH](C)C(=O)O; Aib = CC(C)(N)C(=O)O; βAla = NCCC(=O)O",
  "data": [
    {"biological_target": "Glutathione peroxidase 1 (Homo sapiens) (UniProt P07203)", "sequence (P07203 whole entry, looked up)": "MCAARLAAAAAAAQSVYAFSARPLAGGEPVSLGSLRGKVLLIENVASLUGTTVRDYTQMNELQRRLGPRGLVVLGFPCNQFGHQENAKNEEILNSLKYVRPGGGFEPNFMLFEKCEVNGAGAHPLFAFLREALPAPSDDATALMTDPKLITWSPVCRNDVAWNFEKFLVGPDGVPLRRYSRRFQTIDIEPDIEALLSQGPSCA", "assay": "Primary qHTS Assay for Inhibitors of Recombinant Selenoprotein Glutathione Peroxidase 1 (GPX1) (AID 1845191); note: nearly all actives have a fitted effect of over 65% in size", "details": "recombinant GPX1, GR-coupled NADPH fluorescence, 15 min; series mostly up to 48.8 µM; activity, negative = inhibition: at the top concentration", "text": "Assay Provider: Elias S.J. Arner MD PhD.\nDepartment of Medical Biochemistry and Biophysics\nKarolinska Institutet, Solna, Stockholm, Sweden\nSelenoprotein glutathione peroxidases (GPX), like the ubiquitously expressed GPX1 and the ferroptosis modulator GPX4, enact their antioxidant activities by reducing hydroperoxides using glutathione. […] GPX1 and GPX4 inhibitors have thus shown promise as anti-cancer agents. Existing inhibitors are often promiscuous, or modulate GPX activity only indirectly, so novel direct inhibitors identified through screening against GPX1 and GPX4 could be valuable. Here, we developed optimized glutathione reductase (GR)-coupled GPX assays for the biochemical high-throughput screen (HTS) of almost 12,000 compounds with known mechanisms of action. Initial hits were triaged using a GR counter-screen, assessed for isoform specificity using a separate GPX2 assay, and were assessed for general selenocysteine-targeting activity using a thioredoxin reductase (TXNRD1) assay. With this suite of assays, we identified novel GPX1/GPX2- and GPX4-specific inhibitors and can here present a validated pipeline for future discovery research for selenoprotein-targeting agents.\nSEQUENCE No. (e.g., 1, 2, 3, etc.); […] (e.g., Cells, Incubation, Reagent, etc.); VALUE; DESCRIPTION.\n1; Reagent 1; 3 uL; GPx1 enzyme or no enzyme control in 1536-well, black, solid Greiner assay plate.\n2; Compound; 25 nL; Kalypsis pin tool (Wako USA) equipped with a 1536-well pin head.\n3; Incubation; 30 min; room temperature.\n4; Reagent 2; 1 uL; 10 nM GPX1, 1 mM GSH, 0.5 mM CHP, 0.5 mM NADPH, 100 nM GR, 0.01% BSA substrate\n5; Detection; Fluorescence; ViewLux microplate reader, excitation 340 nm and emission 450 nm.\n6; Incubation; 15 min; room temperature.\n7; Detection; Fluorescence; ViewLux microplate reader, excitation 340 nm and emission 450 nm.\nNOTES (numbers refer to Sequence numbers above)\n1. 3 uL of 16.66 nM GPX1 and 0.016% BSA in assay buffer (50 mM Tris-HCl, 2 mM EDTA (pH 7.5), 150 mM NaCl) was added to columns 3-48 of 1536-well assay plates using a BioRAPTR Flying Reagent Dispenser (Let's Go Robotics (LGR), Carlsbad, CA). A no-enzyme control (0.01% BSA in TES assay buffer) was added to columns 1-2.\n2. 25 nL of test compounds and DMSO controls were added to each well with a pin tool (Kalypsys).\n3. The assay plates were incubated for 30 minutes at room temperature.\n4. 1 uL of master mix (500 nM glutathione reductase (GR), 5 mM reduced glutathione (GSH), 2.5 mM NADPH in assay buffer) was added. 1 uL of cumene hydroperoxide (CHP) ([2.5 mM] in 50% EtOH) was then added within 5 minutes to initiate the reaction. Final concentrations were: 10 nM GPX1, 1 mM GSH, 0.5 mM CHP, 0.5 mM NADPH, 100 nM GR, 0.01% BSA.\n5. Initial fluorescence readout (t=0) at 340/450 nm was measured using a ViewLux multimodal detector (PerkinElmer, Waltham, MA).\n7. Endpoint fluorescence readout (t=15) at 340/450 nm was measured 15 min after room temperature incubation.", "values": [
      {"compound": "N#Cc1cn([C@@H]2O[C@H](CO)[C@H](O)[C@@H]2O)c2ncnc(N)c12", "activity, negative = inhibition": "-10.4%"},
      {"compound": "COc1ccc2c3c([nH]c2c1)C(C=C(C)C)N1C(=O)C2CCCN2C(=O)C1C3", "note": "(stereo not given)", "activity, negative = inhibition": "-12.1% [at 27.7 µM]"},
      {"compound": "CC1=CC2/C=C(\\C)CCC(O)C(O)/C=C/C(=O)C23C(=O)NC(CC(C)C)C3C1C", "note": "(stereo not given)", "activity, negative = inhibition": "-18.3% [at 27.7 µM]"},
      {"compound": "CN1CCc2cc3c(cc2C1C1OC(=O)c2c1ccc1c2OCO1)OCO3", "note": "(stereo not given)", "activity, negative = inhibition": "-7.13% [at 27.7 µM]"},
      {"compound": "C[C@@H]1O[C@@H](O[C@H]2CC[C@@]3(C)C(CC[C@@H]4C3CC[C@]3(C)[C@@H](C5=CC(=O)OC5)CC[C@]43O)C2)[C@H](O)[C@H](O)[C@H]1O", "note": "(stereo not given in full)", "activity, negative = inhibition": "-2.88% [at 27.7 µM]"},
      {"compound": "C=CC/C=C\\C/C=C\\CCCCCCCc1cc(O)cc(O)c1", "activity, negative = inhibition": "-9.32% [at 27.7 µM]"},
      {"compound": "CC(C)(C)[C@]1(O)C[C@@H]2OC(=O)C[C@@]23C(=O)O[C@@H]2OC(=O)[C@@H](O)[C@]213", "activity, negative = inhibition": "-12.7% [at 27.7 µM]"},
      {"compound": "CCC1NC(=O)C2C(Cl)C(Cl)CN2C(=O)C(CC)NC(=O)CC(c2ccccc2)NC(=O)C(CO)NC1=O", "note": "(stereo not given)", "activity, negative = inhibition": "-13.5% [at 27.7 µM]"},
      {"compound": "O=C(C[C@@H]1NCCC[C@H]1O)Cn1cnc2ccccc2c1=O", "outcome": "inactive"},
      {"compound": "C/C=C(/C)C(=O)O[C@H]1[C@@H]2[C@H](C)C(=O)O[C@@H]2C[C@@H](C)[C@@H]2C=CC(=O)[C@]21C", "outcome": "inactive [at 27.7 µM]"},
      {"compound": "COc1ccc2c(c1)c(CCN(C)C)cn2S(=O)(=O)c1ccccc1", "outcome": "inactive"},
      {"compound": "CCOC(=O)C1(c2ccccc2)CCCN(C)CC1", "note": "(stereo not given)", "outcome": "inactive"},
      {"compound": "CC(C)(NC(=O)[C@@H](N)Cc1ccc(O)cc1)C(=O)N[C@@H](Cc1cc2ccccc2[nH]1)C(=O)N[C@@H](Cc1ccccc1)C(=O)O", "note": "(H-Y[Aib][Ala(indol-2-yl)]F-OH)", "activity, negative = inhibition": "0.29% [at 9.52 µM]"},
      {"compound": "C[C@]12CC[C@H](O)CC1=CC[C@@H]1C2CC[C@]2(C)[C@@H](C3=CC(=O)OC3)CC[C@]12O", "note": "(stereo not given in full)", "activity, negative = inhibition": "-0.154% [at 27.7 µM]"},
      {"compound": "O=C(OC[C@H]1O[C@@H](Oc2ccc(O)cc2CO)[C@H](O)[C@@H](O)[C@@H]1O)c1ccccc1", "activity, negative = inhibition": "-15.1% [at 27.7 µM]"},
      {"compound": "COC(=O)CC1CC2(C(=O)c3c(O)cccc3C2(O)C(=O)OC)C(C)O1", "note": "(stereo not given)", "outcome": "inactive [at 27.7 µM]"},
      {"compound": "CC(C)OC(=O)c1ccnc2cc(C(OCCN3CCCCC3)c3ccccc3Cl)sc12", "note": "(stereo not given)", "outcome": "inactive"},
      {"compound": "CCC1CN2CCc3cc(OC)c(OC)cc3C2CC1CC1=NCCc2cc(O)c(OC)cc21", "note": "(stereo not given)", "outcome": "inactive [at 27.7 µM]"},
      {"compound": "CCC(C)C1NC(=O)C2CCCN2C(=O)C(CC(C)C(=O)O)OC(=O)CCNC(=O)C(C)N(C)C(=O)C(C(C)C)N(C)C1=O", "note": "(stereo not given) (cyclo([X5]PI[NMeV][NMeA][βAla]); configuration not given here)", "outcome": "inactive [at 15.3 µM]"},
      {"compound": "CCCCCn1cc(C(=O)Cc2ccccc2OC)c2ccccc21", "activity, negative = inhibition": "-12.3%"},
      {"compound": "C=C(C)[C@@]12O[C@@H]1[C@@]1(C)C(=C[C@H]2O)CC[C@@H](O)[C@@H]1C", "activity, negative = inhibition": "-9.73%"},
      {"compound": "O=C(NCCN1CCC2(CC1)C(=O)NCN2c1cccc(F)c1)c1ccc2ccccc2c1", "outcome": "inactive"},
      {"compound": "COC1C=CC23c4cc5c(cc4COC2(O)CN(C)C3C1)OCO5", "note": "(stereo not given)", "outcome": "inactive [at 27.7 µM]"},
      {"compound": "C[C@]12CC[C@@H](O[C@@H]3O[C@H](CO)[C@@H](O)[C@H](O)[C@H]3O)C[C@@]1(O)CCC1C2CC[C@]2(C)[C@@H](C3=CC(=O)OC3)CC[C@]12O", "note": "(stereo not given in full)", "activity, negative = inhibition": "0.798% [at 27.7 µM]"},
      {"compound": "CN(C)c1cc2c(cc1Sc1nc3c(N)nccc3n1CCNCC(C)(C)C)OCO2", "Potency": "inactive"},
      {"compound": "COC[C@]12CN(C)C3C4[C@H](OC)[C@H]1C3(C(OC)C[C@H]2O)[C@H]1C[C@@]2(O)[C@H](OC(=O)c3ccccc3)[C@@H]1[C@]4(O)[C@@H](O)[C@@H]2OC", "note": "(stereo not given in full)", "outcome": "inactive"},
      {"compound": "CN1CCC2=C(C1)c1ccccc1Cc1ccccc12", "Potency": "inactive"},
      {"compound": "CC1=CC2/C=C(\\C)CCCC(O)/C=C/C(=O)OC23C(=O)NC(CC(C)C)C3C1C", "note": "(stereo not given)", "activity, negative = inhibition": "-0.498% [at 27.7 µM]"},
      {"compound": "CC[C@@H](C)[C@@H]1NC(=O)[C@@H]2CCCN2C(=O)[C@@H](CC(O)CCl)OC(=O)CCNC(=O)[C@H](C)N(C)C(=O)[C@H](C(C)C)N(C)C1=O", "note": "(stereo not given in full) (cyclo([NMeA][βAla][X7]P[aIle][NMeV]))", "outcome": "inactive [at 15.3 µM]"},
      {"compound": "CC(=O)O[C@H]1CC[C@H]2[C@@H]3CC[C@H]4CC(=O)C=C(C)[C@]4(C)[C@H]3CC[C@]12C", "activity, negative = inhibition": "-8.07%"},
      {"compound": "C/C=C(\\C)C(=O)OC1CC2C(CC=C3CC(OC4CC(OC)C(OC5CC(OC)C(OC6CC(OC)C(OC7CC(OC)C(O)C(C)O7)C(C)O6)C(C)O5)C(C)O4)CCC32C)C2(O)CCC(C(C)=O)C12C", "note": "(stereo not given)", "outcome": "inactive [at 15.3 µM]"},
      {"compound": "C[C@@H]1C[C@@H](O)[C@]2(O)O[C@@H]3C[C@@]4(C=O)C(CC[C@@H]5C4CC[C@]4(C)[C@@H](C6=CC(=O)OC6)CC[C@]54O)C[C@H]3O[C@@H]2O1", "note": "(stereo not given in full)", "activity, negative = inhibition": "2.31% [at 27.7 µM]"},
      {"compound": "CC(=O)[C@@]1(O)CC[C@H]2[C@@H]3CCC4=CC(=O)CC[C@]4(C)C3(F)[C@@H](O)C[C@@]21C", "note": "(stereo not given in full)", "outcome": "inactive"},
      {"compound": "COc1ccc(CC2C(=O)NC(C)C(=O)N(C)C3Cc4ccc(cc4)Oc4cc(ccc4OC4OC(CO)C(O)C(O)C4O)CC(C(=O)NC(C)C(=O)NC(CCC(=O)O)C(=O)N2C)N(C)C3=O)cc1", "note": "(stereo not given)", "activity, negative = inhibition": "-2.66% [at 15.3 µM]"},
      {"compound": "Cc1c(N2C(=O)[C@@H]3[C@H](O)CCN3C2=O)ccc(C#N)c1Cl", "activity, negative = inhibition": "0.369%"},
      {"compound": "C/C=C(/C)C1C=CC2CC(C)CC(C)C2C1/C(O)=C1\\C(=O)NC(CC(C)(O)C(=O)O)C1=O", "note": "(stereo not given)", "activity, negative = inhibition": "-13.7% [at 27.7 µM]"},
      {"compound": "CN1C2CCC1CC(OC(=O)N1Cc3ccccc3NC1=O)C2", "note": "(stereo not given)", "outcome": "inactive"},
      {"compound": "C/C=C(\\C)C(O)C(C)/C=C(C)/C=C/C/C(C)=C/Cc1nc(OC)c(OC)c(O[C@@H]2O[C@@H](C)[C@H](O)[C@@H](O)[C@H]2O)c1C", "note": "(stereo not given in full)", "outcome": "inactive [at 27.7 µM]"},
      {"compound": "Nc1ncnc2c1ncn2[C@@H]1O[C@@H]2COP(O)(=S)O[C@H]2[C@H]1O", "note": "(stereo not given in full)", "outcome": "inactive [at 9.52 µM]"},
      {"compound": "O=S(=O)(c1ccccc1F)N1CCOc2c(N3CCNCC3)cccc21", "outcome": "inactive"}
    ]}
  ]
}
